Measured values as given in PubChem BioAssay (NCI).
Compounds without any hit were thinned out: in the full panel of roughly 83,000, 20% have a hit.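 Step 1: grow cells in 96-well plates. Step 2: add test compound at a single concentration. Step 3: incubate 48 h. Step 4: record percent growth.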 A number with no mark means an inactive call. The source made the active and inactive calls. How the source made its calls: active means growth percent below 10; inactive means the rest.

Key:
Assay in all cases: NCI-60 one-dose screen, 48 h (100 = growth as untreated, 0 = no growth, -100 = all killed)
Details in all cases: 10 µM unless noted
K-562 leukemia = tested on: K-562 leukemia
MALME-3M melanoma = tested on: MALME-3M melanoma
MDA-MB-231 breast = tested on: MDA-MB-231 breast
RXF 393 renal = tested on: RXF 393 renal
SF-268 CNS = tested on: SF-268 CNS
SF-295 CNS = tested on: SF-295 CNS
SF-539 CNS = tested on: SF-539 CNS
UACC-257 melanoma = tested on: UACC-257 melanoma
M14 melanoma = tested on: M14 melanoma
HCT-15 colon = tested on: HCT-15 colon

Structure (SMILES) | growth (K-562 leukemia) | growth (MALME-3M melanoma) | growth (MDA-MB-231 breast) | growth (RXF 393 renal) | growth (SF-268 CNS) | growth (SF-295 CNS) | growth (SF-539 CNS) | growth (UACC-257 melanoma) | growth (M14 melanoma) | growth (HCT-15 colon)
Cc1ccccc1NC(=O)c1cc2ccccc2cc1O | 10.9% | -6.19% (active) | 70.6% | 22.2% | 21.1% | 86.4% | 64.4% | 68.1% | 58.1% | 48.5%
CCN1C2=C(SC(=S)C1=C1SC(C(=O)OC)=C(C(=O)OC)S1)SC(=Nc1ccc(OC)cc1)C2=O | 7.47% (active) | -28% (active) | 4.53% (active) | -87.7% (active) | 1.48% (active) | 2.33% (active) | -24.1% (active) | -55.1% (active) | -54.7% (active) | -20.7% (active)
COc1cccc2c1C(=O)c1c(O)c3c(c(O)c1C2=O)C[C@@](O)(/C(C)=N/NC(=O)c1cccc([N+](=O)[O-])c1)C[C@@H]3OC1CC(N)C(O)C(C)O1 (some centres undefined) | -75.7% (active) | -93.6% (active) | -5.42% (active) | -64.9% (active) | -20% (active) | -38.5% (active) | -25.7% (active) | -37.4% (active) | -43.8% (active) | 
c1ccc(-n2nnnc2-c2cccc3ccccc23)cc1 | 13% | 34.8% | 25.4% | -5.16% (active) | 43.4% | 1.28% (active) | -18.8% (active) | 57.5% | 8.41% (active) | 18.7%
COC(=O)CCC1=C(C)/C(=C/c2[nH]c(-c3ccc[nH]3)cc2OC)N=C1C | -16.4% (active) | -38.1% (active) | -17% (active) | 24.1% | 21.9% | -30% (active) | 18.7% | -16.4% (active) | 4.36% (active) | 
O=C(Nc1ccc(C2=NCCCN2)cc1)Nc1ccc(C2=NCCCN2)cc1 | 76.1% | 104% | 112% | 106% | 96.8% | 92.2% | 80.1% | 96.1% | 92.7% | 106%
Cc1cc(NC(=O)Nc2cccc3ccccc23)no1 | 92.4% | 101% | 112% | 99.6% | 108% | 103% | 97.2% | 105% | 107% | 95.2%
COc1ccc2c(c1)C(=O)/C(=C/c1ccc([N+](=O)[O-])s1)O2 | 3.01% (active) | -46.3% (active) | -71.1% (active) | -63% (active) | -72.7% (active) | 5.53% (active) | -46.2% (active) | -0.975% (active) | -20.6% (active) | 
CCOC(=O)C1C(=O)OC2CCCCC21 (centres undefined) | 102% | 120% | 101% | 119% | 111% | 114% | 105% | 102% | 98.3% | 101%
O=C1NCN(c2ccccc2)C12CCN(CCCC(c1ccc(F)cc1)c1ccc(F)cc1)CC2 | 6.41% (active) | 39.9% | 78% | 39.9% | 71.4% | 17.1% | 50.9% | -15.8% (active) | 9.99% (active) | 49.6%
N#Cc1c(N2CCOCC2)nc2sc3cc(Cl)ccc3n2c1=N | 106% | 117% | 75.9% | 72.7% | 94.4% | 118% | 97.3% | 103% | 111% | 102%
Cc1ccc2c(c1)C(=O)/C(=C/c1ncc([N+](=O)[O-])n1C)O2 | 0.705% (active) | -46.7% (active) | -40.1% (active) | -57.7% (active) | -31.9% (active) | 18% | 39.1% | -34.6% (active) | -55.8% (active) | 
Clc1ccc(-n2cnc3c(Cl)ncnc32)cc1Cl | 61.1% | 85% | 87.5% | 97.3% | 78.3% | 119% | 104% | 84.4% | 48.4% | 60.4%
O=C1/C(=C/c2ccc([N+](=O)[O-])o2)Oc2ccc(Cl)cc21 | -30.1% (active) | -45.6% (active) | -61.9% (active) | -72.2% (active) | -52% (active) | 103% | -25.6% (active) | -2.07% (active) | -18.8% (active) | 
COc1ccc2nc(-c3ccc(-n4cncc4-c4ccc(OC)c(N)c4)cc3)sc2c1 | 90.6% | 131% | 104% | 113% | 109% | 99.8% | 105% | 109% | 110% | 97.4%
Cc1ccc2c(c1)O/C(=C\c1ccc([N+](=O)[O-])o1)C2=O | 2.06% (active) | -10.5% (active) | 48.4% | -23.5% (active) | 29.3% | 94.3% | 44.5% | 68.3% | 55.8% | 4.4% (active)
CC(CCC(=O)O)(NC(=O)c1ccc([N+](=O)[O-])cc1)C(=O)O (centres undefined) | 99% | 106% | 113% | 115% | 104% | 106% | 105% | 99.4% | 102% | 113%
COC(=O)C[C@@H]1CC=CC(=O)/C1=C(O)/C=C/c1ccccc1 | 3.07% (active) | -60% (active) | -63% (active) | -83.6% (active) | 22.3% | -14.6% (active) | -39.1% (active) | -39.3% (active) | -70.2% (active) | -53.9% (active)
COc1ccc(/C=C2\NC(=S)NC2=O)cc1 | 117% | 77.5% | 94.5% | 126% | 106% | 119% | 98.3% | 106% | 100% | 93.5%
COc1c(C)c2c(c(O)c1C/C=C(\C)CCC(=O)OCCN1CCOCC1)C(=O)OC2 | 25.5% | 38.8% | 37.9% | 51.9% | 28.9% | 18.2% | 34.7% | 7.21% (active) | 19.8% | 15.5%
NC(=O)c1ccccc1NC(=O)c1ccccc1Cl | 89.9% | 130% | 99.6% | 82.1% | 108% | 90.5% | 109% | 88.7% | 112% | 95.6%
O=C(CCc1nnc(SCc2ccccc2)s1)c1nc2ccccc2[nH]1 | 80.2% | 83.8% | 77.9% | 108% | 100% | 92.1% | 109% | 111% | 108% | 81%
CCOC(=O)c1c2c(c(C)n1Cc1ccc(OC)cc1)-c1nc(N)ncc1CC2 | 88.8% | 132% | 97.2% | 116% | 110% | 104% | 112% | 121% | 106% | 113%
O=C(C(Br)Br)C(Br)C(Br)c1ccccc1 (centres undefined) | 18.9% | -37.9% (active) | 109% | 25.3% | 116% | 116% | 97.2% | 57.7% | 81.5% | 20.5%
N=C(N)/N=C(\CCc1nc2ccccc2[nH]1)c1nc2ccccc2[nH]1 | 98.4% | 96.9% | 100% | 116% | 112% | 120% | 97.1% | 109% | 96.4% | 106%
CCN(CC)CCCCNc1c2ccccc2[n+](C)c2c1[nH]c1ccccc12 | -20.8% (active) | -63.9% (active) | -0.507% (active) | -55.6% (active) | -16.2% (active) | -47.1% (active) | -40.6% (active) | -42.6% (active) | -28.4% (active) | 80.2%
C=C(C)[C@@H]1C[C@H](O)Cc2cc(Cl)cc(Cl)c2N1 | 103% | 108% | 93.6% | 101% | 102% | 104% | 94.5% | 104% | 110% | 
CCCn1cnc2c1c(=O)n(CCCCC(C)=O)c(=O)n2C | 90.9% | 113% | 104% | 103% | 99.3% | 118% | 101% | 102% | 104% | 103%
